PubChem BioAssay (NCI)
The panel holds about 83,000 compounds, 20% with a hit somewhere; the sample as a whole holds those more often.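 The test compound was applied at a single concentration to cells in 96-well plates for 48 hours, and percent growth was recorded.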 A number with no mark means an inactive call. Active and inactive are the calls of the source. Rule for the calls: active = growth percent below 10; inactive = the rest.

Experiments:
Assay in all cases: NCI-60 one-dose screen, 48 h (100 = growth as untreated, 0 = no growth, -100 = all killed)
[1] = test system: NCI-H23 lung; conditions: 10 µM unless noted
[2] = test system: NCI-H322M lung; conditions: 10 µM unless noted
[3] = test system: HOP-62 NSCLC; conditions: 10 µM unless noted
[4] = test system: NCI-H460 lung; conditions: 10 µM unless noted
[5] = test system: HOP-92 NSCLC; conditions: 10 µM unless noted
[6] = test system: A549/ATCC NSCLC; conditions: 10 µM unless noted
[7] = test system: 786-0 renal; conditions: 10 µM unless noted
[8] = test system: COLO 205 colon; conditions: 10 µM unless noted
[9] = test system: DU-145 prostate; conditions: 10 µM unless noted
[10] = test system: MALME-3M melanoma; conditions: 10 µM unless noted
[11] = test system: MDA-MB-231 breast; conditions: 10 µM unless noted
[12] = test system: SF-268 CNS; conditions: 10 µM unless noted
[13] = test system: SF-295 CNS; conditions: 10 µM unless noted
[14] = test system: SF-539 CNS; conditions: 10 µM unless noted
[15] = test system: M14 melanoma; conditions: 10 µM unless noted
[16] = test system: NCI-H522 lung; conditions: 10 µM
[17] = test system: K-562 leukemia; conditions: 10 µM unless noted
[18] = test system: RXF 393 renal; conditions: 10 µM unless noted
[19] = test system: UACC-257 melanoma; conditions: 10 µM unless noted
[20] = test system: NCI-H226 lung; conditions: 10 µM unless noted

Compound	growth [1]	growth [2]	growth [3]	growth [4]	growth [5]	growth [6]	growth [7]	growth [8]	growth [9]	growth [10]	growth [11]	growth [12]	growth [13]	growth [14]	growth [15]	growth [16]	growth [17]	growth [18]	growth [19]	growth [20]
Clc1ccc2c(c1)C(Br)c1cc(Cl)cc(Cl)c1-2 (configuration not stated)	14.8%	81.4%	88.1%	99.9%	53.5%	98.4%	84.9%	103%	109%	45.1%	75.6%	98.3%	101%	81.6%	34.8%					
O=C(c1ccc(Cl)cc1)c1ccc(Cl)cc1	104%	115%	98.8%	107%	101%		114%	117%	108%	129%	124%	104%	102%	107%	114%	85.2%	98.2%	103%		
N#Cc1c(-c2ccccc2)cc(-c2ccccc2)n(CC(=O)O)c1=O	70.2%	96.9%	53.8%	40.7%	61.7%	51.9%	62.9%	68.4%	87.5%	56.2%	60.3%	67.2%	36.8%	66.5%	26.3%		21.1%	62.3%	64.4%	
COCCCNS(=O)(=O)c1ncnc2nc[nH]c12	96.4%	119%	93.4%	105%	120%		98.9%	112%	98.5%	107%	124%	106%	129%	99.1%	92.6%	119%	109%			
C[N+]1(C)C2CC[C@@H]1CC(OC(=O)C(O)c1ccccc1)C2 (some centres not stated)	95.9%	97.8%	117%	119%	91.4%		104%	129%	127%	94.1%	107%	114%	104%	108%	105%			111%	110%	
O=C(COc1cccc(/C=C2\Oc3ccc4ccccc4c3C2=O)c1)c1ccc(Cl)cc1	28.3%	108%	101%	114%	81.9%		105%	102%		69.4%	84.7%	88.8%	104%	68.2%	83.6%	38%	122%		95.6%	
O=c1c2c(=NCCCN3CCCC3)cc3c(=O)n(CCCN4CCCC4)c(=O)c4c(NCCCN5CCCC5)cc(c(O)n1CCCN1CCCC1)c2c4-3		-29.5% (active)	-13.7% (active)	-32.1% (active)	0.433% (active)		-13.9% (active)	-68.4% (active)	-16.1% (active)		-9.58% (active)	-7.1% (active)	-42.5% (active)	-32.6% (active)	-63.1% (active)		6.04% (active)	-67.6% (active)	-29.8% (active)	-26.3% (active)
CCSc1ncc(Br)c(Sc2nc(N)nc3nc[nH]c23)n1		89.1%	31.8%	46.6%	31.6%		33.6%	110%	43.1%	36.2%	40.9%	44.8%	38.6%	60.1%	31.7%	59%	26.6%			65.4%
C=CCN(/C=C/CN(CC=C)CC=C)CC=C		96.7%	97.7%	105%	91.2%		104%	107%	110%	102%	90.4%	105%	84.3%	99.7%	103%		100%	111%	108%	95.7%
